# ChEMBL document CHEMBL3988442, “University of Dundee, Small-Polar-MMV Screening Library” (2021)
# In all, about 48,000 compounds went through this assay and about 13,000 (27%) showed an effect of 50% or more. The list shows a part of the results.
# Test system: Wolbachia pipientis
# Assay: Anti-Wolbachia Cell-Based Screen
# Type: functional
# Set-up: scale not given: in the data most compounds retested in dose-response had high values
# Conditions: 5 µM
row,SMILES,Percent Effect [%]
1,CN(Cc1nnc2ccccn12)C(=O)NC1CCCCC1,-15.02
2,O=C(NCCCO)Nc1ccccc1,-6.748
3,COCC1CN(Cc2cc(C)on2)Cc2cn(C)nc21 (centres undefined),6.327
4,O=C(c1cnn[nH]1)N(Cc1ccncc1)CC1CCCO1 (centres undefined),-2.849
5,CN(Cc1ccsc1)C(=O)c1n[nH]c(N)c1-c1ccccc1,96.05
6,N#Cc1nccnc1N1CCC(C(O)c2cccs2)CC1 (centres undefined),6.256
7,COCCN1C(=O)CO[C@@H]2CN(S(=O)(=O)c3ccccc3)C[C@H]21,3.273
8,O=C(c1noc2c1CCCC2)N1CCCC(c2nccs2)C1 (centres undefined),6.202
9,CC(OCC(F)(F)F)C(=O)N1CCCCC1 (centres undefined),-2.646
10,CCCS(=O)(=O)CC(=O)NC(C)c1cccc(-n2cccn2)c1 (centres undefined),-8.263
11,CCN1CCCC(C)(C(=O)NCc2nncn2CCc2ccccc2)C1 (centres undefined),118.3
12,CN(Cc1ccco1)[C@@H]1CN(CC2CCOCC2)[C@@H]2CCCO[C@H]12.O=C(O)C(F)(F)F.O=C(O)C(F)(F)F,6.763
13,NC1CCCCN(Cc2cc(C3CCCCC3)no2)C1 (centres undefined),4.436
14,CCS(=O)(=O)N1C[C@@H]2CN(Cc3cnn(C)c3)CCO[C@@H]2C1.O=C(O)C(F)(F)F,4.441
15,Cc1ccc(-c2ccnc(N3CCC4(CCO4)CC3)n2)c(C)n1,1.011
16,Cn1c(Nc2ccc(F)cc2)c(C#N)c(=O)n(C)c1=O,7.851
17,CC(C)Cc1cc(NC(=O)c2cccnc2)n(C)n1,95.88
18,CNS(=O)(=O)c1cccc(CNC(=O)c2cc(C)no2)c1,131.9
19,CN(c1cccnn1)C1CCN(C(=O)c2ccc3c(c2)COC3)CC1,-3.847
20,CCC1CN(C(=O)c2ccc(Cl)cc2O)CCN1C(C)C (centres undefined),-0.08814
21,Cc1ccc(C(=O)NS(=O)(=O)c2cccc3cnccc23)c(=O)[nH]1,-6.684
22,O=C(c1ccccn1)N1C[C@@H]2CC[C@H](C1)N(C(=O)CCN1CCCC1)C2,-10.03
23,Cc1occc1C(=O)N1CCCN(Cc2ncc(Cl)n2C)CC1,3.419
24,CCn1nc(Br)nc1Sc1ccccc1NC(C)=O,119.4
25,CS(=O)(=O)N1CCC(CNc2c(Cl)cccc2C#N)CC1,98.55
26,COCC(=O)N1CCn2c(Cn3cncn3)cnc2C1C (centres undefined),79.44
27,Cc1c(C(=O)OCC2CC(=O)N(c3ccccc3)C2)cnn1C(C)C (centres undefined),4.999
28,CC(C)c1cc(C(=O)NCC2CCCN(c3ncccn3)C2)n(C)n1 (centres undefined),135
29,Cl.Cl.OC(CN1CCN(Cc2ccc(F)c(F)c2)CC1)C1CC1 (centres undefined),-1.298
